Potency, max response and outcome data for 13 compounds are collected here from PubChem BioAssay (NCATS).

Molecules are shown by their SMILES. Records with an inconclusive call do not appear. Values without a mark were called inactive. Active and inactive are the calls of the source. The call rests on the fitted dose curve; in most records, active means well fitted inhibition curve with a large enough effect; inconclusive means small, poorly fitted or top-dose-only effect; inactive means flat fitted curve, though single readings scatter.
On the % scale 0 is the no-effect control and ±100 the full control effect; potency means the concentration at half of the fitted maximal effect.

The test has as its system CRL-7250. As to the kind of experiment: Cytotoxic Profiling of Annotated Libraries Using Quantitative High-Throughput Screening (AID 1296008). Further: nearly all actives have a fitted effect of over 60% in size. The settings on record: Five cell lines viability, CellTiter-Glo ATP luminescence, 48-72 h; max response: hits give low values. In a few lines: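 Cytotoxicity was measured as CellTiter-Glo ATP luminescence, read after 10 min at room temperature. Compound treatment of the cells lasted 48 or 72 hr at 37 degrees Celsius in a qHTS format.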
A general note: In ATP-based viability assays light output follows the ATP content of the culture.
Take `Cn1c(=O)c2c(ncn2Cc2ccc(C(C)(C)C)cc2)n(C)c1=O`: the Potency is 1.3 µM (active).
Consider `COC(=O)CC1OC(C)C2=C(O)c3c(O)cccc3C(=O)C23OC13` (stereo not drawn), for which the Potency is 4.04 µM (active).
Consider `O=C1Nc2nc(-c3c(O)cccc3OCC3CC3)cc([C@@H]3CCCNC3)c2CO1`, for which the max response is -29.4%.
With `CC(O)C(C)n1ncn(-c2ccc(N3CCN(c4ccc(OCC5COC(Cn6cncn6)(c6ccc(Cl)cc6Cl)O5)cc4)CC3)cc2)c1=O` (stereo not drawn), the outcome was inactive.
Consider `CN1CCN(c2ccc(Nc3cc(-c4cccc(-n5ccc6cc(C7CC7)cc(F)c6c5=O)c4CO)cn(C)c3=O)nc2)CC1`, for which the Potency was 23.1 µM (active).
Take `CCCCNc1ncc(-c2ccc(CN3CCOCC3)cn2)c(NC2CCC(O)CC2)n1` (stereo not drawn): the max response was -14.5%.
Take `COc1cc2c(cc1OC(C)C)[C@H](c1ccc(Cl)cc1)N(c1ccc(N(C)CC3CCC(N4CCN(C)C(=O)C4)CC3)cc1)C(=O)C2` (stereo partly drawn): the Potency was 18.4 µM (active).
On the same count and under the same terms, to `CC(C)n1cnc2c(-c3cnc(N)nc3)nc(N3CCOCC3)nc21` belongs 0.709 µM (active).
With `Nc1nc(NC2CC2)cc(-c2cccc(Cl)c2Cl)n1`, the max response is -27.4%.
As to `COc1cc(CCC2=NN=C(NC(=O)c3ccc(N4C[C@@H](C)N[C@@H](C)C4)cc3)C2)cc(OC)c1`, the Potency is 10.3 µM (active).
As for `CCC(C)CC(=O)OC1C(=O)C(CO)=CC(O)C1C(C)C` (stereo not drawn), the Potency is 18.4 µM (active).
On to `COCC(=O)NC/C=C/c1ccc2ncnc(Nc3ccc(Oc4ccc(C)nc4)c(C)c3)c2c1`, for which the Potency was 9.2 µM (active).
Turning to `CC(C)=CCCC1(C)/C=C/C(OC(=O)C=C(C)C)C(C)(O)/C=C/C(=O)/C(CO)=C\C1` (stereo not drawn), the max response was -29.1%.
